Screening results (PubChem)
VP16 counter: inhibits Gal4-VP16 luciferase reporter, ROR gamma counter-screen; Drosophila S2 Gal4-VP16 UAS-luciferase, luminescence, 20 h; Potency, µM (doses to about 53.6 µM), without a hit: at the top dose activity, negative = inhibition, most hits filed as inhibitors; actives 3.5% (n = 310,000); AID 2546;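 note: Gal4-VP16 expression switched on by copper sulfate through the metallothionein promoter; potency is the fitted concentration of half-maximal effect; % is set by controls: 0 for no effect and ±100 for the full control effect; nearly all actives have a fitted effect of over 50% in size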
uPA surface inh: inhibitors of cell surface uPA generation | Potency, µM (highest dose often 38.3 µM), inactives show at the top dose activity change, negative = inhibition, most hits filed as inhibitors | actives 0.31% (n = 330,000) | cell surface uPA generation assay, qHTS; active = well fitted inhibition curve with a large enough effect; inconclusive = small, poorly fitted or top-dose-only effect; inactive = no such curve, though single readings can be large or run the other way; tested in mouse RAW 264.7 cells; note: potency is the fitted concentration of half-maximal effect; % is set by controls: 0 for no effect and ±100 for the full control effect; nearly all actives have a fitted effect of over 55% in size
RORgamma inh: inhibitors of mouse ROR gamma transcriptional activity; Drosophila S2 Gal4-RORgamma UAS-luciferase reporter, 20 h; Potency, µM (series often up to 53.6 µM), for the others: at the highest dose activity change, negative = inhibition, usual class: inhibitors; actives 5.4% (n = 310,000); note: potency is the fitted concentration of half-maximal effect; % is set by controls: 0 for no effect and ±100 for the full control effect; nearly all actives have a fitted effect of over 60% in size
Target sequence (P51450 whole entry, looked up, the tested form may be a part): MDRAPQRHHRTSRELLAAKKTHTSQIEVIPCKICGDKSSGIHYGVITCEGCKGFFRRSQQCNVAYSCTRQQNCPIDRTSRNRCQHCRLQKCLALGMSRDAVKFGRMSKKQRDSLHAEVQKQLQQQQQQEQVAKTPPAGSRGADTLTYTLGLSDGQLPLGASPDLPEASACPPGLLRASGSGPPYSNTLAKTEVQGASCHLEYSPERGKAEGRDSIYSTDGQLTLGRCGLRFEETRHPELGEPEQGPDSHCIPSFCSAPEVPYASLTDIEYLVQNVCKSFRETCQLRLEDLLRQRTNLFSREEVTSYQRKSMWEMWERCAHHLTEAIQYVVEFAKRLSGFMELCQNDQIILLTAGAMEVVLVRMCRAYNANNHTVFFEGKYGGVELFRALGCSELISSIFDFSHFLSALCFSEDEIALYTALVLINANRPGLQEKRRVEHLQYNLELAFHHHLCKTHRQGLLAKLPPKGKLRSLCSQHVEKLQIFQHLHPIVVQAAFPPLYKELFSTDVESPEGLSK
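Drosophila S2 cells stably expressing Gal4-DBD/mouse RORγ fusion under metallothionein promoter plus UAS-luciferase; compound 1 h, then 700 uM CuSO4 induction for 20 h at ambient temperature; inhibition read as reduced luminescence.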
TRPV1 PAM: enhances activation of the human vanilloid receptor TRPV1 | potentiation, % at 8.33 µM | actives 0.02% (n = 320,000) | Q8NER1 | AID 540277 | TRPV1-expressing cells, Fluo-8 calcium influx, capsaicin EC20 potentiation; in the data active = potentiation above about 80%; inconclusive = between about 30% and that limit; note: 0% is about no effect
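TRPV1-expressing cells were cultured overnight at 35.5C and loaded with Fluo-8 calcium dye for 40 to 90 min at room temperature. After a 10 s baseline, compound was added and calcium influx was read kinetically for 3 min (ex 480/em 520 nm).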
TRPV1 agonist: agonists of human vanilloid receptor 1 (TRPV1) | Q8NER1 | TRPV1-expressing cells, Fluo-8 calcium influx, agonist mode | activation, % at 8.33 µM | actives 0.19% (n = 320,000) | AID 540275; in the data active = activation above about 80%; inconclusive = between about 30% and that limit; note: 0% is about no effect
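Fluo-8 calcium influx in TRPV1-expressing cells, kinetic read (ex 480/em 520 nm). Compound added and read 3 min for agonist activity, followed by capsaicin at EC20 final and 2 min further read for enhancement.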
The depositor's hits bear a star; i = inactive; ? = inconclusive; . = no result given; [ ] = remark or other dose. A selection: hits, their analogues and other compounds. The true share with any hit is near 5.8%. Unless noted, calls come from the whole dose curve; as a rule, active = well fitted curve in the direction sought with a large enough effect; inconclusive = small, poorly fitted or top-dose-only effect, or another doubt; inactive = no such curve, though single readings can be large; an effect the other way counts as inactive or inconclusive.

SMILES	VP16 counter	uPA surface inh	RORgamma inh	TRPV1 PAM	TRPV1 agonist
S=C(NC1CCCCC1)N1CCCCC1	8.9%	0.0%	-38.5%	-13.6	22.8
CN(C)CCNC(=O)C(=O)Nc1ccc2c(c1)N(S(=O)(=O)c1cccs1)CCC2	.	4.47µM*	.	5.0	-5.7
CCCCCCCNC(=O)c1ccc(N2CCC3(CC2)OCCO3)c([N+](=O)[O-])c1	-16.2%	-0.7%	25.1%	-19.0	23.4
CC(C)COc1ccc(-c2nnc(-c3ccco3)o2)cc1	?	-5.3%	?	-21.1	?
CC(=O)OCC(NC(=O)C(COCc1ccccc1)NC(=O)OC(C)(C)C)C1OC(n2cc(C)c(=O)[nH]c2=O)C(OC(C)=O)C1OC(C)=O (configuration not stated)	-0.2%	.	19.5%	.	.
CCn1c(C)nc2cc(S(=O)(=O)C(F)(F)C(F)C(F)(F)F)ccc21 (configuration not stated)	3.98µM*	.	-25.3%	-0.7	2.4
C/C(=N/NC(=O)CNC(=O)Cc1ccc(Cl)cc1)c1ccco1	3.9%	6.4%	19.7%	13.1	2.5
Clc1ccc(/C=N/Nc2nc(Cl)nc3ccccc23)cc1	?	-2.3%	-21.8%	-8.6	7.5
NNC(=S)Nc1ccc(Cl)cc1	?	1.1%	11.2µM*	?	2.4
CCC1ON(C(C)C)C2c3nc4ccccc4n3CC12 (configuration not stated)	1.2%	8.6%	-19.3%	?	-6.1
CC(OC(=O)c1ccc([N+](=O)[O-])o1)C(=O)Nc1nc(-c2ccc(F)c(F)c2)cs1 (configuration not stated)	.	-7.0%	.	2.8	5.8
S=c1nc2ccccc2c2nc(-c3ccccc3Br)[nH]n12	2.24µM*	-5.5%	0.447µM*	?	0.6
Cc1cc(C)n(-c2nc(Nc3ccccc3C(F)(F)F)nc(-n3nc(C)cc3C)n2)n1	7.08µM*	-5.2%	7.08µM*	8.6	20.8
Clc1ccc(-n2nnc(-c3nccs3)n2)cc1Cl	9.1%	-16.8%	15.9%	19.5	13.7
CC(/C=N/NC(=O)c1nnn(-c2nonc2N)c1CN1CCCCC1)=C\c1ccccc1	?	-2.5%	-0.3%	-5.3	4.5
O=C(O)COc1ccc2ccccc2c1	-5.0%	.	-2.8%	.	.
Cc1ccc(Cn2c(CCCO)nc3ccccc32)cc1	12.3%	-7.1%	-13.0%	8.2	?
Nc1nnc(SC2CC(=O)N(c3ccccc3)C2=O)s1 (configuration not stated)	10µM*	2.3%	5.01µM*	-1.3	-0.8
Cc1nn(-c2ccccc2)nc1C(=O)Nc1ccc2[nH]ncc2c1	-0.7%	22.3%	-8.2%	-23.9	90.8*
COc1cc(CN2CCC(C(=O)NCCC(C)C)CC2)ccc1OCc1ccccc1	3.5%	?	3.5%	-19.4	18.4
Cc1ccc(S[C@@H](CCN2CC[C@H](C(C)(C)C)CCC2=O)c2ccccc2)cc1	10µM*	7.0%	-4.3%	-4.2	?
CCN(CC)C(=O)c1ccc2c(=O)n(Cc3ccc4c(c3)OCO4)c(=S)[nH]c2c1	?	-10.8%	11.2µM*	17.6	0.5
O=C(NCCN1CCOCC1)C1(C(F)(F)F)C/C(=C/CCO)CCCO1 (configuration not stated)	-0.6%	.	-19.8%	.	.
Cn1nc(-c2ccccn2)nc2c(=O)n(C)c(=O)nc1-2	0.562µM*	?	0.447µM*	17.5	0.7
CNC(=S)NNC(=O)c1ccc(=O)n(Cc2ccc(Cl)cc2Cl)c1	?	-5.9%	12.6µM*	-1.6	2.6
SMILES	VP16 counter	uPA surface inh	RORgamma inh	TRPV1 PAM	TRPV1 agonist
CC(=O)c1cccc(N/C=C\C(=O)c2ccc(C)cc2)c1	8.91µM*	-8.0%	2.24µM*	-23.7	23.6
COc1ccc(NS(=O)(=O)c2ccc(NC(=O)c3ccc(N(C)S(C)(=O)=O)cc3)cc2)c(OC)c1	11.2µM*	5.3%	?	-6.4	10.7
O=C1CSC(c2cn(-c3ccccc3)nc2-c2cc3ccccc3o2)N1Cc1ccccc1 (configuration not stated)	13.8%	4.8%	0.7%	14.1	17.3
O=C(CSc1n[nH]c(-c2ccccc2Cl)n1)NC1CCCCC1	4.5%	-5.1%	-25.3%	-11.2	2.1
Cc1ccccc1NC1=NC(=S)N(c2ccccc2)C12CCOC(C)(C)C2 (configuration not stated)	17.8µM*	-1.8%	6.31µM*	-23.0	10.9
CNC1=CN(O)C(c2ccccc2)=c2cc(Cl)ccc2=N1	-5.6%	.	22.1%	.	.
COc1cc(NC(=S)N2CCN(c3ccccn3)CC2)cc(OC)c1	?	-0.3%	11.2µM*	-3.3	0.4
CC(C)C(=O)Nc1nc2cc3c(cc2s1)OCO3	?	-25.3%	57.8%	-20.8	10.5
O=C(O)c1ccc(/C=N/Nc2ccc(F)cc2F)cc1	?	-2.0%	12.6µM*	0.1	1.3
CCOc1cc(NC(=S)Nc2cccc(OC)c2)c(OCC)cc1NC(=O)C(C)C	?	-1.7%	8.91µM*	-1.4	9.6
COCCNC(=S)N1CCc2cc(OC)c(OC)cc2C1COc1cc(C)cc(C)c1 (configuration not stated)	22.4µM*	0.4%	?	4.6	-0.4
Cc1cccn2c(=O)c3cc(C(=O)NCC4CCCO4)c(=N)n(C4CCCCC4)c3nc12 (configuration not stated)	4.5%	-5.9%	-7.5%	-33.4	90.6*
Cc1ccc(/C=C2/CNC/C(=C\c3ccc(C)cc3)C2=O)cc1	7.08µM*	.	3.55µM*	.	.
O=C(O)CN1C(=O)c2cccc3c(Br)ccc1c23	-4.9%	-0.5%	1.8%	15.4	0.1
O=C(Nc1ccc(Br)cn1)c1ccc2ccccc2c1	3.3%	?	3.1%	3.5	?
Cc1ccccc1OCC(O)CN(Cc1ccccc1O)C1CCCCC1 (configuration not stated)	-10.0%	-0.1%	?	-8.9	21.4
CC(C)C(NC(=O)c1ccco1)C(=O)OCC(=O)Nc1ccc(C(N)=O)cc1 (configuration not stated)	-5.3%	-1.0%	-17.3%	7.8	-0.2
COc1ccc(C)cc1NC(=O)CN1CCN(C/C=C/c2ccccc2)CC1	?	2.5%	10µM*	19.4	-2.0
COc1ccc(Cl)cc1NC(=S)N1CC(C)OC(C)C1 (configuration not stated)	8.8%	2.1%	-39.9%	12.3	-2.6
Cc1cccc(C)c1N1CCN(CCn2c(=S)[nH]c3ccccc3c2=O)CC1	?	?	10µM*	-7.4	25.1
O=C(CC12CC3CC(CC(C3)C1)C2)NC(=S)NCc1ccccc1	1.58µM*	-0.9%	2µM*	8.8	1.6
CSc1sc(C(=O)N2CCCCC2)c(-c2cccs2)c1C#N	4.1%	1.0%	21.8%	-8.8	14.1
C/C(=N\Nc1nc(C(C)(C)C)cs1)c1ccc(O)cc1	10µM*	-8.7%	?	3.0	5.2
CCn1cc(C2=NC(C)CO2)c2ccccc21 (configuration not stated)	-27.9%	.	10µM*	-13.4	17.7
COC(=O)c1ccc(/C=N\NC(=O)c2c(C)nc3ccc(Cl)cn23)cc1	-17.4%	14.5%	-2.4%	17.0	-1.2
CCC(=O)N1CCN(c2ccccc2NC(=S)NC(=O)c2cccc([N+](=O)[O-])c2)CC1	?	-3.3%	7.94µM*	-5.9	28.8
CN(C1CCCCC1)S(=O)(=O)c1ccc(=S)[nH]c1	.	1.8%	.	-0.4	-3.4
O=[N+]([O-])c1ccc(/C=N/Nc2ncccc2[N+](=O)[O-])s1	.	-2.0%	.	.	.
O=C(c1ccncc1)N1CCC2(CCCN(c3cccc(-c4ccccc4)c3)C2)CC1	11.6%	.	5.5%	.	.
O=c1[nH]c(Nc2ccccn2)cc2ccccc12	.	-19.2%	.	.	.
